Source: PubChem BioAssay (EPA / NIEHS)
Records with an inconclusive call do not appear. Activity calls are given as the source filed them. The calls were made as follows: active = hit-call score of the fitted dose curve at least 0.9, where 1 is the maximum; inconclusive = response in the unintended direction; inactive = score below 0.9.

Key:
[1] = target: Cellular tumor antigen p53 (Homo sapiens) (UniProt P04637); assay: TOX21_p53_BLA_p2_ratio: Tox21 HCT-116 p53 Agonism Beta-lactamase Assay, Ratio, Phase 2 (AID 2283592)
Chain of Cellular tumor antigen p53 (Homo sapiens) (P04637 whole entry, looked up): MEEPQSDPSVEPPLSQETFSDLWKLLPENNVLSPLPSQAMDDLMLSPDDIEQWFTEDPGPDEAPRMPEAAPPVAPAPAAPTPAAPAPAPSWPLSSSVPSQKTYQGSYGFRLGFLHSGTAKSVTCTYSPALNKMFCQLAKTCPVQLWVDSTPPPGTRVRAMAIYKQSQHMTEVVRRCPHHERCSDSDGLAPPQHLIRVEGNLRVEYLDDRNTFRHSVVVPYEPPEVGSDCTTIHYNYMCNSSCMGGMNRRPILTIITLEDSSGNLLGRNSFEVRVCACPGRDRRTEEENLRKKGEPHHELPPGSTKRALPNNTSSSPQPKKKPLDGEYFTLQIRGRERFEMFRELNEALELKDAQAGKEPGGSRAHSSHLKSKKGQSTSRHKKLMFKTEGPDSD
Outline: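 An inducible beta-lactamase reporter in HCT116 cells signals p53 pathway activation. After 16 h chemical exposure at 37C, cells load CCF4-AM substrate for 2 h at room temperature; activity is the cleaved/uncleaved emission ratio relative to DMSO.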

[2] = TOX21_p53_BLA_p3_viability: Viability Assessment in the Tox21 HCT-116 p53 Agonism Beta-lactamase Assay, Phase 3 (AID 2283593);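 also: cells exposed to compound for 16 h before reading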
Outline: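 HCT-116 cells (4000/well) rested 5 h at 37C, then got DMSO compounds by pin tool (217-fold dilution) for 16 h at 37C, 5% CO2. After the bla read, CellTiter-Glo was added and luminescence read at 30 min, room temperature.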

[3] = target: Cellular tumor antigen p53 (Homo sapiens) (UniProt P04637); assay: TOX21_p53_BLA_p3_ratio: Tox21 HCT-116 p53 Agonism Beta-lactamase Assay, Ratio, Phase 3 (AID 2283596)
Outline: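 HCT116 p53-bla cells (4000/well) given compound in DMSO (217-fold dilution) after 5 h, incubated 16 h at 37C. CCF4-AM substrate 2 h at room temperature; 460/530 nm emission ratio, gain fitted against DMSO.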

[4] = TOX21_p53_BLA_p4_viability: Viability Assessment in the Tox21 HCT-116 p53 Agonism Beta-lactamase Assay, Phase 4 (AID 2283597);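 also: hits lower the luminescence signal meaning cytotoxicity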
Outline: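 Compound exposure of HCT116 cells lasts 16 h at 37C, 5% CO2, with DMSO stocks diluted 217-fold. Cellular ATP is then quantified by CellTiter-Glo luminescence after 30 min at room temperature.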

[5] = target: Cellular tumor antigen p53 (Homo sapiens) (UniProt P04637); assay: TOX21_p53_BLA_p5_ratio: Tox21 HCT-116 p53 Agonism Beta-lactamase Assay, Ratio, Phase 5 (AID 2283599)
Outline: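 HCT-116 cells carrying a p53-inducible beta-lactamase reporter were seeded at 4000 cells/well and dosed after 5 h with compound in DMSO (217-fold dilution). After 16 h at 37C, CCF4-AM substrate was added for 2 h, and the 460/530 nm emission ratio was scored as gain-of-signal versus DMSO.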

[6] = TOX21_p53_BLA_p5_viability: Viability Assessment in the Tox21 HCT-116 p53 Agonism Beta-lactamase Assay, Phase 5 (AID 2283600)
Outline: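 Counter-readout for cytotoxicity: ATP-dependent luminescence from CellTiter-Glo, read in the beta-lactamase wells after 30 min at RT, following a 16 h compound exposure at 37C.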

[7] = target: Cellular tumor antigen p53 (Homo sapiens) (UniProt P04637); assay: TOX21_p53_BLA_p4_ratio: Tox21 HCT-116 p53 Agonism Beta-lactamase Assay, Ratio, Phase 4 (AID 2283601)
Outline: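 HCT116 cells carrying an inducible beta-lactamase reporter were plated at 4000 cells/well, rested 5 h, then exposed to compounds in DMSO (217-fold dilution) for 16 h at 37C. CCF4-AM substrate was loaded 2 h at room temperature; 460/530 nm emission ratio scored gain-of-signal versus DMSO.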

Measured: AC50

CCCCN1CCCC[C@H]1C(=O)Nc1c(C)cccc1C
inactive: [1] | [2] | [3] | [4] | [5] | [6]

NC(=O)c1cccc([N+](=O)[O-])c1
inactive: [1] | [2] | [3] | [4] | [5] | [6]

O=C(O)c1nc(=O)[nH]c(=O)[nH]1
inactive: [1] | [2] | [3] | [4] | [5] | [6] | [7]

CC1(C)[C@@H]2CC[C@@]1(C)[C@H](OC(=O)CSC#N)C2
inactive: [1] | [2] | [3] | [4] | [5]

CCCCCCCCCCCCCCN(C)C
inactive: [1] | [2] | [3] | [4] | [5]

Nc1nnnn1-c1ccccc1
inactive: [1] | [2] | [3] | [4] | [5] | [6]

O=C(Cn1cnnn1)N[C@@H]1C(=O)N2C(C(=O)O)=C(CSc3nncs3)CS[C@H]12
inactive: [1] | [2] | [3] | [4] | [5] | [6]

[O-][n+]1cccc(CO)c1
inactive: [1] | [2] | [3] | [4] | [5]

CCCCCCCCCCCC(=O)N(CCO)CCO
inactive: [1] | [2] | [3] | [4] | [5] | [6]

O=C(O)CN1C(=O)c2cccc3cccc(c23)C1=O
inactive: [1] | [2] | [3] | [4] | [5]

COC1[C@@H](O[C@@H]2O[C@H](C)[C@@H](O[C@H]3C[C@@](C)(O)[C@H](OC(=O)CC(C)C)[C@H](C)O3)[C@H](N(C)C)[C@H]2O)[C@@H](CC=O)C[C@@H](C)[C@@H](O)/C=C/C=C/C[C@@H](C)OC(=O)C[C@H]1OC(C)=O (some centres undefined)
inactive: [1] | [2] | [3] | [4]

CCN1CC(CCN2CCOCC2)C(c2ccccc2)(c2ccccc2)C1=O (centres undefined)
inactive: [1] | [2] | [3] | [4] | [5]

COc1ccc2c(=O)c(C)c(-c3ccccc3)oc2c1CN(C)C
inactive: [1] | [2] | [3] | [4] | [5]

CN[C@@H]1[C@@H](O[C@H]2O[C@H](CO)[C@@H](N)[C@H](O)[C@H]2O)O[C@H]2C[C@@H](N)[C@@H](O[C@H]3[C@H](O)[C@@H](O)[C@H](N)C[C@@H]3N)O[C@@H]2[C@@H]1O
inactive: [1] | [2] | [3] | [4] | [5] | [6] | [7]

CCOC(=O)c1c(C)n(C)c2ccc(O)cc12
inactive: [1] | [2] | [3] | [4] | [5]

CN(Cc1cc(Br)cc(Br)c1N)C1CCCCC1
inactive: [1] | [3] | [4] | [5] | [6] | [7]
active: [2] 39.5 µM

O=C(Cl)c1cc(Cl)cc(Cl)c1
inactive: [1] | [2] | [3] | [4] | [5] | [6]

Cc1ccc(O)c2ncccc12
inactive: [1] | [2] | [3] | [4] | [5] | [6] | [7]

NCC[C@H](O)C(=O)N[C@@H]1C[C@H](N)[C@@H](O[C@H]2O[C@H](CN)[C@@H](O)[C@H](O)[C@H]2O)[C@H](O)[C@H]1O[C@H]1O[C@H](CO)[C@@H](O)[C@H](N)[C@H]1O
inactive: [1] | [2] | [3] | [4] | [5] | [6]

Cc1cc(S(=O)(=O)O)c(N)cc1Cl
inactive: [1] | [2] | [3] | [4] | [5] | [6] | [7]

Oc1ccc(Cc2ccccc2)cc1
inactive: [2] | [3] | [4] | [5] | [6] | [7]
active: [1] 66.5 µM

Cc1c(C)c2c(c(C)c1O)CC[C@@](C)(CCC[C@H](C)CCC[C@H](C)CCCC(C)C)O2
inactive: [1] | [2] | [3] | [4] | [5] | [6] | [7]

CCn1cc(C(=O)O)c(=O)c2cc(F)c(N3CCNC(C)C3)c(F)c21 (centres undefined)
inactive: [1] | [2] | [3] | [4] | [5] | [6] | [7]

O=C(NN=Cc1ccc([N+](=O)[O-])o1)c1ccc(O)cc1
inactive: [2] | [4] | [6] | [7]
active: [1] 10.2 µM | [3] 16.2 µM | [5] 15.5 µM

CCCCCC[C@@H](CCC)C(=O)O
inactive: [1] | [2] | [3] | [4] | [5] | [6] | [7]

NC(N)=NN=Cc1c(Cl)cccc1Cl
inactive: [1] | [2] | [3] | [4] | [5] | [6] | [7]

C#CCOc1ccc2c(C)cc(=O)oc2c1
inactive: [1] | [2] | [3] | [4] | [5] | [6] | [7]

Nc1ncnc2c1ncn2[C@@H]1O[C@H](COP(=O)(O)OP(=O)(O)OP(=O)(O)O)[C@@H](O)[C@H]1O
inactive: [1] | [2] | [3] | [4] | [5] | [6] | [7]

CC(C)COC(=O)c1ccc(O)cc1
inactive: [1] | [2] | [3] | [4] | [5] | [6] | [7]

c1ccc(-n2cnnn2)cc1
inactive: [1] | [2] | [3] | [4] | [5] | [6] | [7]

CCCCCCCCCCCl
inactive: [1] | [2] | [3] | [4] | [5] | [6] | [7]

O=C1OC(O)C(C(Cl)Cl)=C1Cl (centres undefined)
inactive: [6] | [7]
active: [1] 13.2 µM | [2] 14.6 µM | [3] 13.3 µM | [4] 12.7 µM | [5] 25.6 µM

Cc1ccccn1
inactive: [1] | [2] | [3] | [4] | [5] | [6] | [7]

O=C(c1ccccc1)c1cccc(O)c1
inactive: [1] | [2] | [3] | [4] | [5] | [6] | [7]

O=S(=O)(O)c1cc(I)c(O)c2ncccc12
inactive: [1] | [2] | [3] | [4] | [5] | [6] | [7]

CC[C@H]1OC(=O)C[C@@H](O)[C@H](C)[C@@H](O[C@@H]2O[C@H](C)[C@@H](O[C@H]3C[C@@](C)(O)[C@@H](O)[C@H](C)O3)[C@H](N(C)C)[C@H]2O)[C@@H](CC=O)C[C@@H](C)C(=O)/C=C/C(C)=C/[C@@H]1CO[C@@H]1O[C@H](C)[C@@H](O)[C@@H](OC)[C@H]1OC
inactive: [1] | [2] | [3] | [4] | [5] | [6] | [7]

CC12CCC(CC1=O)C2(C)C (centres undefined)
inactive: [1] | [2] | [3] | [4] | [5] | [6] | [7]

O=[N+]([O-])c1cccc(S(=O)(=O)O)c1
inactive: [1] | [2] | [3] | [4] | [5] | [6] | [7]

Cc1cccc(C)c1Nc1ncccc1C(=O)O
inactive: [2] | [3] | [4] | [5] | [6] | [7]
active: [1] 43.8 µM

Cc1ccc2c(c1[N+](=O)[O-])C(=O)c1ccccc1C2=O
active: [1] 22.5 µM | [5] 20.3 µM | [7] 25.7 µM
inactive: [2] | [3] | [4] | [6]

Cc1cn([C@H]2C[C@H](O)[C@@H](CO)O2)c(=O)[nH]c1=O
inactive: [1] | [2] | [3] | [4] | [5] | [6] | [7]

CC(C)=CCC1C(=O)N(c2ccccc2)N(c2ccccc2)C1=O
inactive: [7]
active: [1] 7.19 µM | [2] 34.3 µM | [3] 10.2 µM | [4] 33.5 µM | [5] 7.67 µM | [6] 42.1 µM

CCn1cc(C(=O)O)c(=O)c2cc(F)c(N3CCN(C)CC3)cc21
inactive: [1] | [2] | [3] | [4] | [5] | [6] | [7]

COc1ncnc(NS(=O)(=O)c2ccc(N)cc2)c1OC
inactive: [1] | [2] | [3] | [4] | [5] | [6] | [7]

Nc1cc(C(Cl)=C(Cl)Cl)c(S(N)(=O)=O)cc1S(N)(=O)=O
inactive: [1] | [2] | [3] | [4] | [5] | [6] | [7]

O=C(O)c1cc(O)c2c(c1)C(=O)c1cccc(O)c1C2=O
inactive: [1] | [2] | [3] | [4] | [5] | [6] | [7]

COc1cc(-c2ccc(-[n+]3nc(-c4ccccc4)nn3-c3ccc([N+](=O)[O-])cc3)c(OC)c2)ccc1-[n+]1nc(-c2ccccc2)nn1-c1ccc([N+](=O)[O-])cc1
active: [1] 19.1 µM | [2] 21.3 µM | [3] 36.5 µM | [4] 11.4 µM | [5] 21.7 µM | [6] 17.6 µM | [7] 18 µM

O=C(O)Cc1ccccc1Oc1ccc(Cl)cc1Cl
inactive: [1] | [2] | [3] | [4] | [5] | [6] | [7]

COC(=O)C1=C(C)NC(C)=C(C(=O)OC(C)(C)CN(C)CCC(c2ccccc2)c2ccccc2)C1c1cccc([N+](=O)[O-])c1 (centres undefined)
inactive: [1] | [2] | [3] | [4] | [5] | [6] | [7]

CCCCOC(=O)c1ccc(N)cc1
inactive: [1] | [2] | [3] | [4] | [5] | [6] | [7]

C=C(C)C(=O)OCC(C)(C)COC(=O)C(=C)C
inactive: [1] | [2] | [3] | [4] | [5] | [6] | [7]

c1ccc2sc(SN3CCOCC3)nc2c1
inactive: [1] | [2] | [3] | [4] | [5] | [6] | [7]

COC(=O)[C@@H]1[C@H]2C[C@H]3c4[nH]c5ccccc5c4CCN3C[C@@H]2CC[C@@H]1O
inactive: [1] | [2] | [3] | [4] | [5] | [6] | [7]

COc1ccc(C(=O)c2ccc(C)cc2)c(O)c1
inactive: [1] | [2] | [3] | [4] | [5] | [6] | [7]
